Data: PubChem BioAssay (NCATS)
Results filed as inconclusive are left out. Where a call stands in place of a potency, no number is given. A number with no mark means an inactive call. The source made the active and inactive calls. Calls come from the whole dose curve; as a rule, active = well fitted curve in the direction sought with a large enough effect; inconclusive = small, poorly fitted or top-dose-only effect, or another doubt; inactive = no such curve, though single readings can be large; an effect the other way counts as inactive or inconclusive.

Assays:
[1] = biological target: Rap guanine nucleotide exchange factor 3 (Homo sapiens) (UniProt O95398); assay: Confirmatory qHTS for antagonist of cAMP-regulated guanine nucleotide exchange factor 3 (EPAC1) (AID 1645880); note: nearly all actives have a fitted effect of over 55% in size; note: potency is the fitted concentration of half-maximal effect
In short: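 Nucleotide exchange uses 100 nM EPAC1, 250 nM RAP1B-BODIPY-GDP and 50 uM GDP, with compounds in a concentration-titration series. After 5 min at room temperature, fluorescence (480 nm ex/540 nm em) is read every 5 min for 30 min. Data are normalized to control ATA and DMSO.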

[2] = biological target: Rap guanine nucleotide exchange factor 3 (Homo sapiens) (UniProt O95398); assay: Confirmatory qHTS for agonist of cAMP-regulated guanine nucleotide exchange factor 3 (EPAC1) (AID 1645881); note: nearly all actives have a fitted effect of over 75% in size; note: potency is the fitted concentration of half-maximal effect;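 for activation: EPAC1 catalysed release of BODIPY-GDP from Rap1B seen as fluorescence loss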
[3] = biological target: Rap guanine nucleotide exchange factor 4 (Homo sapiens) (UniProt Q8WZA2); assay: Confirmatory qHTS for agonist of cAMP-regulated guanine nucleotide exchange factor 4 (EPAC2) (AID 1645884);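 note: nucleotide exchange releases bodipy-GDP from Rap1 and this lowers its fluorescence; nearly all actives have a fitted effect of over 65% in size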; note: potency is the fitted concentration of half-maximal effect
[4] = biological target: Rap guanine nucleotide exchange factor 4 (Homo sapiens) (UniProt Q8WZA2); assay: Confirmatory qHTS for antagonist of cAMP-regulated guanine nucleotide exchange factor 4 (EPAC2) (AID 1645885); note: nearly all actives have a fitted effect of over 25% in size; note: potency is the fitted concentration of half-maximal effect
[5] = biological target: Rap guanine nucleotide exchange factor 3 (Homo sapiens) (UniProt O95398); assay: Counterscreen qHTS for antagonist of cAMP-regulated guanine nucleotide exchange factor 3 (EPAC1) (AID 1645888);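 note: fluorescence loss as bound BODIPY-GDP is released from Rap1B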
In short: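 Measured: fluorescence of BODIPY-GDP bound to Rap1B, which falls as exchange proceeds. Conditions include 50 uM competing GDP, 5 and 30 min reads, and a later cAMP challenge for antagonist detection.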

Chain of Rap guanine nucleotide exchange factor 4 (Homo sapiens) (Q8WZA2 whole entry, looked up): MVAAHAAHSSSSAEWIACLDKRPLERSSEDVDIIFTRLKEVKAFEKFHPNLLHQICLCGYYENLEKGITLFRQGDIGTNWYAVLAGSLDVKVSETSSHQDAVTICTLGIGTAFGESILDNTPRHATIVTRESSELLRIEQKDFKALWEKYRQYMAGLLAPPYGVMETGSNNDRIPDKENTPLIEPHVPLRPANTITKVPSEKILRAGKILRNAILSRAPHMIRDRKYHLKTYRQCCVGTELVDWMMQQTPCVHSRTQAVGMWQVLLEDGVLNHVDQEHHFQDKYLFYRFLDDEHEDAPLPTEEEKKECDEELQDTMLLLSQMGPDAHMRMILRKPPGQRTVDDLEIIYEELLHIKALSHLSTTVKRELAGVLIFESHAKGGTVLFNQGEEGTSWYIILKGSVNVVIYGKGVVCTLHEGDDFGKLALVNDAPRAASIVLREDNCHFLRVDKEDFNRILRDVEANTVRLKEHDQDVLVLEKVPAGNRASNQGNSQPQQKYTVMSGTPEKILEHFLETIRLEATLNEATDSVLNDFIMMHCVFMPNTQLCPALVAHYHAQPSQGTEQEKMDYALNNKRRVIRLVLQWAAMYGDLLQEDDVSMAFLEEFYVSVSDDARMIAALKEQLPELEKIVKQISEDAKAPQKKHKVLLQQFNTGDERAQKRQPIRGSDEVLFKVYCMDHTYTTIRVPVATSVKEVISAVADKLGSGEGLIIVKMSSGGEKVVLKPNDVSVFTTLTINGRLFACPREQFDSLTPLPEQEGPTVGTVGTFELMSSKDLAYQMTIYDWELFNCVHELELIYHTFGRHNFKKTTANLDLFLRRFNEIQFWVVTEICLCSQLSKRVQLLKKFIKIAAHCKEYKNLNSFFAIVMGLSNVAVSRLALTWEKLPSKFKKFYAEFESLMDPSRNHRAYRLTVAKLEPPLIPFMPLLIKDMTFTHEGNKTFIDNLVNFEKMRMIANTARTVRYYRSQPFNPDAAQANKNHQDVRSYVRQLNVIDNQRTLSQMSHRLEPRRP
Chain of Rap guanine nucleotide exchange factor 3 (Homo sapiens) (O95398 whole entry, looked up): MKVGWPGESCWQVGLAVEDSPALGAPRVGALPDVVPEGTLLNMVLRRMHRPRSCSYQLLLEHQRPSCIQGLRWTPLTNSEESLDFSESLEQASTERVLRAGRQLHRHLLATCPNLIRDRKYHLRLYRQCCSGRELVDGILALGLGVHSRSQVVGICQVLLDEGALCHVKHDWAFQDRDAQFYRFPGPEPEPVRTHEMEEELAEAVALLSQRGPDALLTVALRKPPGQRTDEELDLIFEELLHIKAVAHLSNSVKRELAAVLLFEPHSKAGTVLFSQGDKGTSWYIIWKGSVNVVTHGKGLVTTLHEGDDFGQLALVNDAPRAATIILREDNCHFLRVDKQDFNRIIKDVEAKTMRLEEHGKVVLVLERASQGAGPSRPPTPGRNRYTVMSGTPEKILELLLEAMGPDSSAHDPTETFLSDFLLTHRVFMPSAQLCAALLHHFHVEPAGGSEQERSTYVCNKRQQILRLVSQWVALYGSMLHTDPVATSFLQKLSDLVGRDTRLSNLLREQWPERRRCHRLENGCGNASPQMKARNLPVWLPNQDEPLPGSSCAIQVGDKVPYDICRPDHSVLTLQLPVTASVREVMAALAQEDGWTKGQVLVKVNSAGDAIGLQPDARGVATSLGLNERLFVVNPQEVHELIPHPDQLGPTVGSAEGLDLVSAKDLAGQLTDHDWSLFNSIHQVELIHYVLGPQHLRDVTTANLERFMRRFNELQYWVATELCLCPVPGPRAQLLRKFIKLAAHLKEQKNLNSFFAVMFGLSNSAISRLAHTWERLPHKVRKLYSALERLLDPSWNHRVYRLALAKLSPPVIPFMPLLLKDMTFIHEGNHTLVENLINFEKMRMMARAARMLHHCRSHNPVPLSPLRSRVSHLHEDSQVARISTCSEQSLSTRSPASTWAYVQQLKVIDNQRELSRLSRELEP

| Compound | Potency [1] | Potency [2] | Potency [3] | Potency [4] | Potency [5] | outcome [4] | activation [3] | activity change, negative = inhibition [5] |
| --- | --- | --- | --- | --- | --- | --- | --- | --- |
| Cc1cc(NS(=O)(=O)c2ccc(NC(=O)Cc3ccc(Cl)c(Cl)c3)cc2)no1 | inactive | inactive | inactive | inactive | inactive |  |  |  |
| CN(C)CC/C=C1/c2ccccc2Sc2c(O)cc(Cl)cc21 | inactive | inactive | inactive | inactive | inactive |  |  |  |
| CCOc1ccc(N2CC(c3nc4ccccc4n3Cc3cccc(Cl)c3)CC2=O)cc1 (stereo not given) | inactive | inactive | inactive | inactive | inactive |  |  |  |
| Cc1ccccc1CNC(=O)CCC(=O)N1CCSc2ccccc21 | inactive | inactive | inactive | inactive | inactive |  |  |  |
| O=C1C=C(Nc2cccnc2)c2ccccc2C1=O | 67.5 µM (active) | inactive | inactive |  | inactive | inactive [at 12.7 µM] |  |  |
| CN1OC[C@@H]2CN(C(=O)CCc3ccccc3)[C@H](c3cccc(-c4ccc(C#N)cc4)c3)C[C@@H]21 | inactive | inactive | inactive | inactive | inactive |  |  |  |
| O=C(COC(=O)c1nc(Cl)ccc1Cl)c1ccccc1Cl | inactive | inactive | inactive | inactive | inactive |  |  |  |
| CCNC(=O)COc1ccc(/C=C2\COc3ccccc3C2=O)cc1OC | inactive | inactive |  | inactive |  |  | 4.45% [at 17.1 µM, percent relative to cAMP agonist control] | 0.373% [at 30.8 µM] |
| CCCCN1C(=O)C(CC(=O)NC2CCCCC2)CC(C(=O)N2CCCCCC2)=C1C (stereo not given) | inactive | inactive |  | inactive |  |  | 8.48% [at 17.1 µM, percent relative to cAMP agonist control] | -2.29% [at 30.8 µM] |
| COC1=NC(=C(c2ccccc2)c2ccccc2)OC1=O | 19 µM (active) | inactive | inactive | 47.8 µM (active) | inactive |  |  |  |
| Cc1ccc(C)c(S(=O)(=O)N2CCN(C(=O)CCCc3c[nH]c4ccccc34)CC2)c1 | inactive | inactive |  | inactive |  |  | 2.96% [at 17.1 µM, percent relative to cAMP agonist control] | -6.79% [at 30.8 µM] |
| CCc1ccc2c(c1)C(NC(C)=O)C(=O)N2CCN1CCOCC1 (stereo not given) | 19 µM (active) | inactive | inactive | inactive | inactive |  |  |  |
| COc1ccc(C2=Cc3ccccc3C(CC(=O)C3CC3)N2c2ccc(C#CCCO)cc2)cc1 (stereo not given) | inactive | inactive |  | inactive |  |  | 14.6% [at 17.1 µM, percent relative to cAMP agonist control] | -1.57% [at 30.8 µM] |
| CN1CCC/C1=C/C=C1\SC(=S)NC1=O | inactive | 89.1 µM (active) | 100 µM (active) | inactive | inactive |  |  |  |
| O=C(CCNC(=O)c1ccccc1Cl)NCC(c1ccc(F)cc1)N1CCOCC1 (stereo not given) | inactive | inactive | inactive | inactive | inactive |  |  |  |
| CCOC(=O)/C(C#N)=C/c1ccc(N2CCCCC2)cc1 | inactive | 56.2 µM (active) |  | inactive |  |  | 7.82% [at 17.1 µM, percent relative to cAMP agonist control] | -1.56% [at 30.8 µM] |
| CCOC(=O)C1=C(N)OC2=C(C(=O)CC(C)(C)C2)C1c1ccc(CC)s1 (stereo not given) | inactive | inactive | inactive | inactive | inactive |  |  |  |
